Measurements: PubChem BioAssay AID1159580 (chemical genetic matrix, 2015)
Hit rate of the full screen: of about 5,500 compounds, about 2,000 (36%) were called active. Another 18% or so got no clear call; they are omitted. Rule as the data show it: active = normalized growth mostly below about 0.91 (no sharp cut-off); inconclusive = no clear call, values can overlap the other calls; inactive = mostly above about 0.92. This is one part of the list.

Test: chemical genetic growth profiling, strain panel (AID 1159580);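 also: tested at 20 µM; growth read once vehicle control cultures reached saturation at 30 °C; 1 = growth at the plate median or of vehicle wells; lower values mean less growth of the strain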
Conditions: growth OD

Measured: normalized growth

COc1cc([C@H]2Oc3cc([C@H]4Oc5cc(O)cc(O)c5C(=O)[C@@H]4O)ccc3O[C@@H]2CO)ccc1O
inactive: S. cerevisiae deletion strains, locus YJR075W, strain HOC1, stronger effect = lower value 0.999 | S. cerevisiae deletion strains, locus YKL009W, strain mrt4, stronger effect = lower value 0.984 | S. cerevisiae deletion strains, locus YKL068W, stronger effect = lower value 0.981 | S. cerevisiae deletion strains, locus YKL085W, strain MDH1 (second series), stronger effect = lower value 1.02 | S. cerevisiae deletion strains, locus YKL085W, strain MDH1, stronger effect = lower value 1.02 | S. cerevisiae deletion strains, locus YKL160W, strain elf1, stronger effect = lower value 1.01 | S. cerevisiae deletion strains, locus YKL190W, strain CNB1, stronger effect = lower value 0.989 | S. cerevisiae deletion strains, locus YKR001C, strain vps1, stronger effect = lower value 0.961 | S. cerevisiae deletion strains, locus YKR026C, strain gcn3, stronger effect = lower value 1.01 | S. cerevisiae deletion strains, locus YKR091W, strain srl3, stronger effect = lower value 1.01 | S. cerevisiae deletion strains, locus YLL001W, strain dnm1, stronger effect = lower value 1.01 | S. cerevisiae deletion strains, locus YLL026W, stronger effect = lower value 1.01 | S. cerevisiae deletion strains, locus YLL041C, strain sdh2, stronger effect = lower value 1.01 | S. cerevisiae deletion strains, locus YLR027C, strain aat2, stronger effect = lower value 1.02 | S. cerevisiae deletion strains, locus YLR039C, strain RIC1, stronger effect = lower value 0.945 | S. cerevisiae deletion strains, locus YLR058C, strain SHM2, stronger effect = lower value 0.998 | S. cerevisiae deletion strains, locus YLR102C, strain apc9, stronger effect = lower value 0.979 | S. cerevisiae deletion strains, locus YLR113W, strain HOG1, stronger effect = lower value 0.986 | S. cerevisiae deletion strains, locus YLR221C, strain rsa3, stronger effect = lower value 0.988 | S. cerevisiae deletion strains, locus YLR258W, strain gsy2, stronger effect = lower value 1 | S. cerevisiae deletion strains, locus YLR262C, strain YPT6 (second series), stronger effect = lower value 1.03 | S. cerevisiae deletion strains, locus YLR262C, strain YPT6, stronger effect = lower value 0.953 | S. cerevisiae deletion strains, locus YLR268W, strain sec22, stronger effect = lower value 0.965 | S. cerevisiae deletion strains, locus YLR320W, strain mms22, stronger effect = lower value 0.991 | S. cerevisiae deletion strains, locus YLR330W, strain CHS5, stronger effect = lower value 1 | S. cerevisiae deletion strains, locus YLR342W, strain FKS1 (second series), stronger effect = lower value 1.01 | S. cerevisiae deletion strains, locus YLR342W, strain FKS1, stronger effect = lower value 1.01 | S. cerevisiae deletion strains, locus YLR357W, strain rsc2, stronger effect = lower value 1.03 | S. cerevisiae deletion strains, locus YLR370C, strain arc18, stronger effect = lower value 1 | S. cerevisiae deletion strains, locus YLR371W, strain rom2, stronger effect = lower value 0.971 | S. cerevisiae deletion strains, locus YLR384C, strain iki3, stronger effect = lower value 1.02 | S. cerevisiae deletion strains, locus YLR418C, strain cdc73, stronger effect = lower value 0.978 | S. cerevisiae deletion strains, locus YML016C, strain PPZ1, stronger effect = lower value 1.01 | S. cerevisiae deletion strains, locus YML032C, strain rad52, stronger effect = lower value 0.945 | S. cerevisiae deletion strains, locus YML120C, strain ndi1, stronger effect = lower value 1.01 | S. cerevisiae deletion strains, locus YML124C, strain tub3, stronger effect = lower value 0.986 | S. cerevisiae deletion strains, locus YMR058W, strain fet3, stronger effect = lower value 0.998 | S. cerevisiae deletion strains, locus YMR078C, strain ctf18, stronger effect = lower value 0.979 | S. cerevisiae deletion strains, locus YMR125W, strain sto1, stronger effect = lower value 1.03 | S. cerevisiae deletion strains, locus YMR129W, stronger effect = lower value 1.01 | S. cerevisiae deletion strains, locus YMR205C, strain PFK2, stronger effect = lower value 1.01 | S. cerevisiae deletion strains, locus YMR223W, strain ubp8, stronger effect = lower value 0.958 | S. cerevisiae deletion strains, locus YMR231W, strain pep5, stronger effect = lower value 1.01 | S. cerevisiae deletion strains, locus YMR263W, strain SAP30, stronger effect = lower value 0.998 | S. cerevisiae deletion strains, locus YMR307W, strain GAS1, stronger effect = lower value 0.905 | S. cerevisiae deletion strains, locus YNL067W, strain RPL9B, stronger effect = lower value 0.994 | S. cerevisiae deletion strains, locus YNL071W, strain lat1, stronger effect = lower value 0.995 | S. cerevisiae deletion strains, locus YNL128W, strain TEP1, stronger effect = lower value 0.993 | S. cerevisiae deletion strains, locus YNL153C, strain GIM3, stronger effect = lower value 1 | S. cerevisiae deletion strains, locus YNL183C, strain NPR1, stronger effect = lower value 0.932 | S. cerevisiae deletion strains, locus YNL209W, strain ssb2, stronger effect = lower value 1.01 | S. cerevisiae deletion strains, locus YNL233W, strain BNI4, stronger effect = lower value 0.997 | S. cerevisiae deletion strains, locus YNL248C, strain rpa49, stronger effect = lower value 1.01 | S. cerevisiae deletion strains, locus YNL250W, strain rad50, stronger effect = lower value 0.975 | S. cerevisiae deletion strains, locus YNL271C, strain bni1, stronger effect = lower value 0.969 | S. cerevisiae deletion strains, locus YNL298W, strain CLA4, stronger effect = lower value 0.965 | S. cerevisiae deletion strains, locus YNL307C, strain MCK1, stronger effect = lower value 0.969 | S. cerevisiae deletion strains, locus YNL322C, strain KRE1 (second series), stronger effect = lower value 1.01 | S. cerevisiae deletion strains, locus YNL322C, strain KRE1, stronger effect = lower value 0.993 | S. cerevisiae deletion strains, locus YNR049C, strain mso1, stronger effect = lower value 1.01 | S. cerevisiae deletion strains, locus YNR052C, strain pop2, stronger effect = lower value 0.979 | S. cerevisiae deletion strains, locus YOL006C, strain TOP1, stronger effect = lower value 0.969 | S. cerevisiae deletion strains, locus YOL012C, strain htz1 0.746 | S. cerevisiae deletion strains, locus YOL147C, strain pex11, stronger effect = lower value 0.973 | S. cerevisiae deletion strains, locus YOR001W, strain rrp6, stronger effect = lower value 1.01 | S. cerevisiae deletion strains, locus YOR061W, strain CKA2, stronger effect = lower value 1 | S. cerevisiae deletion strains, locus YOR069W, strain VPS5, stronger effect = lower value 1.01 | S. cerevisiae deletion strains, locus YOR070C, strain gyp1, stronger effect = lower value 1.01 | S. cerevisiae deletion strains, locus YOR080W, strain dia2, stronger effect = lower value 1.02 | S. cerevisiae deletion strains, locus YOR083W, strain WHI5, stronger effect = lower value 1.01 | S. cerevisiae deletion strains, locus YOR106W, strain vam3, stronger effect = lower value 1.01 | S. cerevisiae deletion strains, locus YOR136W, strain idh2, stronger effect = lower value 0.973 | S. cerevisiae deletion strains, locus YOR144C, strain elg1, stronger effect = lower value 0.96 | S. cerevisiae deletion strains, locus YOR184W, strain ser1, stronger effect = lower value 0.947 | S. cerevisiae deletion strains, locus YOR231W, strain MKK1, stronger effect = lower value 1.02 | S. cerevisiae deletion strains, locus YOR265W, strain rbl2, stronger effect = lower value 1.01 | S. cerevisiae deletion strains, locus YOR270C, strain vph1, stronger effect = lower value 0.961 | S. cerevisiae deletion strains, locus YOR290C, strain snf2, stronger effect = lower value 0.996 | S. cerevisiae deletion strains, locus YOR316C, strain cot1, stronger effect = lower value 0.985 | S. cerevisiae deletion strains, locus YPL051W, strain arl3, stronger effect = lower value 1 | S. cerevisiae deletion strains, locus YPL055C, strain LGE1, stronger effect = lower value 0.995 | S. cerevisiae deletion strains, locus YPL078C, strain atp4, stronger effect = lower value 1.02 | S. cerevisiae deletion strains, locus YPL106C, strain sse1, stronger effect = lower value 0.994 | S. cerevisiae deletion strains, locus YPL240C, strain hsp82, stronger effect = lower value 1.01 | S. cerevisiae deletion strains, locus YPL241C, strain CIN2, stronger effect = lower value 0.975 | S. cerevisiae deletion strains, locus YPL256C, strain CLN2, stronger effect = lower value 1.01 | S. cerevisiae deletion strains, locus YPR119W, strain clb2, stronger effect = lower value 0.993 | S. cerevisiae deletion strains, locus YPR141C, strain kar3, stronger effect = lower value 0.985 | S. cerevisiae deletion strains, locus YPR163C, strain tif3, stronger effect = lower value 0.973 | S. cerevisiae deletion strains, locus YPR167C, strain met16, stronger effect = lower value 0.996 | S. cerevisiae deletion strains, strain wtn01, stronger effect = lower value 0.987 | S. cerevisiae strains, strain wild type, stronger effect = lower value 1
